Results: the supplement of paper PMC7801607

Key:
[1] = system: CHO; assay: % viability of CHO cells (MTT); higher = less toxic; settings: 48 h
In short: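 CHO cells were plated at 10^6 cells/well in 200 µL and allowed to attach overnight. Fresh medium with compound at 2 or 20 µM then replaced the old medium for 48 h. Percent viability, relative to untreated cells, came from a colorimetric tetrazolium (MTT) readout.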

[2] = system: HepG2-A16-CD81; assay: % inhibition of HepG2 viability (CellTiter-Glo); higher = more toxic; settings: 5 µM
[3] = system: Plasmodium falciparum NF54 stage IV/V gametocytes; assay: % inhibition of gametocyte viability (PrestoBlue); higher = more inhibition; settings: 48 h
In short: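 In a single run, percent inhibition of gametocyte viability was calculated relative to vehicle and kill controls. The wells held 100 µL of Stage IV/V NF54 gametocytes at 2% gametocytaemia and 5% haematocrit, with compound at 1 or 5 µM. Plates stood at 37 °C in hypoxic conditions for 48 h. After that, 10 µL PrestoBlue was added for 2 h, and 70 µL of supernatant was transferred for fluorescence reading at 612 nm.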

[4] = system: Plasmodium falciparum NF54 asexual blood stage; assay: % inhibition of asexual blood stage proliferation (pLDH); higher = more inhibition; settings: 72 h
In short: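 Percent inhibition of asexual proliferation, normalised to controls, was determined in a screen repeated on two separate occasions. Plasmodium falciparum NF54 ring-stage cultures (1% haematocrit, 2% parasitaemia) received compound at 2 or 20 µM and were incubated for 72 h at 37 °C under 4% CO2, 3% O2 and 93% N2. A colorimetric parasite lactate dehydrogenase readout at 620 nm gave survival.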

[5] = system: Plasmodium falciparum NF54 stage IV/V gametocytes; assay: % inhibition of gametocyte viability (ATP bioluminescence); higher = more inhibition; settings: 24 h
In short: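 Enriched stage IV/V NF54 gametocytes were exposed to compound at 1 or 5 µM for 24 h at 37 °C in 96-well plates. Percent inhibition of gametocyte viability was derived from a bioluminescent ATP readout, normalised to controls within a single run.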

[6] = system: Plasmodium falciparum NF54 stage IV/V gametocytes; assay: % inhibition of gametocyte viability (luciferase reporter); higher = more inhibition; settings: 48 h
In short: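 Compound at 1 or 5 µM was added to stage IV/V NF54-Pfs16-GFP-Luc gametocytes (2% gametocytaemia, 2% haematocrit) and incubated stationary and hypoxic at 37 °C for 48 h. A GloMax-Multi+ reader measured luminescence over 10 s integration on 30 µL lysate plus 30 µL Promega luciferin substrate. Percent inhibition values were normalised to controls within a single run.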

[7] = system: Plasmodium berghei ANKA liver stage in HepG2-A16-CD81; assay: % inhibition of liver stage parasite viability (luciferase); higher = more inhibition; settings: 5 µM; 48 h
Procedure: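 Single-concentration screen of the MMV Pandemic Response Box. P. falciparum NF54 asexual blood stages: pLDH assay, 72 h at 37 °C, 2 and 20 µM, n=2. Stage IV/V gametocytes (NF54): luciferase reporter (NF54-Pfs16-GFP-Luc, 48 h), ATP bioluminescence (24 h) and PrestoBlue (48 h) at 1 and 5 µM, n=1. P. berghei liver stage (luciferase in HepG2-A16-CD81, 48 h post infection) at 5 µM, n=4. All normalised to DMSO and kill controls as % inhibition.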
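Wherever % inhibition of HepG2 viability (CellTiter-Glo) is given: HepG2-A16-CD81 hepatoma cells plated as in the liver-stage assay but without sporozoites, with DMSO wells as negative and 25 µM puromycin as positive control.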

Compound	% viability of CHO cells ([1]; 2 µM) [%]	% viability of CHO cells ([1]; 20 µM) [%]	% inhibition of HepG2 viability [2] [%]	% inhibition of gametocyte viability ([3]; 1 µM) [%]	% inhibition of gametocyte viability ([3]; 5 µM) [%]	% inhibition of asexual blood stage proliferation ([4]; 2 µM) [%]	% inhibition of asexual blood stage proliferation ([4]; 20 µM) [%]	% inhibition of gametocyte viability ([5]; 1 µM) [%]	% inhibition of gametocyte viability ([5]; 5 µM) [%]	% inhibition of gametocyte viability ([6]; 1 µM) [%]	% inhibition of gametocyte viability ([6]; 5 µM) [%]	% inhibition of liver stage parasite viability [7] [%]
CC(C)c1cc2c(cc1S(=O)(=O)O)[C@@]1(C)CCC[C@@](C)(C(=O)O)[C@@H]1CC2	93.3	109	3.51	43.4	12.4	26	89	< 0	< 0	< 0	< 0	38.5
C=C[C@]1(C)C[C@@H](OC(=O)CS[C@@H]2C[C@H]3CC[C@@H](C2)N3C)[C@]2(C)[C@H](C)CC[C@]3(CCC(=O)[C@H]32)[C@@H](C)[C@@H]1O	77.8	48.9	7.56	< 0	2.51	68.8	104	1.57	7.83	< 0	< 0	53
O=C(Nc1ccc(Cl)c(C(F)(F)F)c1)C(CCCl)C(=O)Nc1ccc(Cl)c(C(F)(F)F)c1	84	93.6	5.66	< 0	< 0	19.9	27.7	< 0	< 0	< 0	< 0	11.8
O=C(N[C@H](CCS)C(=O)N[C@H](Cc1ccccc1)C(=O)O)c1cc2ccccc2[nH]1	78.3	74.3	-0.7	< 0	< 0	1.01	7.64	< 0	< 0	< 0	12	5.97
Oc1c(C(Nc2ccccn2)c2ccccc2)ccc2cccnc12 (centres undefined)	115	68.7	10.2	49	26.9	71.8	88.8	< 0	40.6	0.252	33.3	12.4
Nc1cnn(C2OC(CO)C(O)C2O)c(=O)n1 (centres undefined)	109	110	9.61	< 0	12.5	61.7	38.4	3.6	< 0	4.96	6.45	-44.9
CC1(C)CC(NC(=O)C(=O)Nc2ccc(Cl)cc2)CC(C)(C)N1	87.7	57.9	-9.07	22.5	17.1	-0.102	60.5	0.497	3.94	3.24	13.9	31.6
Clc1cccc(-c2nnc(-c3ccccc3)o2)c1	98.4	113	-5.12	< 0	< 0	9.27	15.9	< 0	< 0	< 0	30.2	-89.2
O=c1cc(Nc2ccc3ccccc3c2)[nH]c(=O)[nH]1	85.2	85.2	4.08	< 0	4.14	1.56	3.03	< 0	< 0	< 0	1.22	39.9
CCN(CC)CCn1c(=N)n(CC(O)COc2ccc(Cl)cc2Cl)c2ccccc21 (centres undefined)	98.9	0.284	2.98	< 0	< 0	95.4	101	82.2	90.7	< 0	91.6	42.1
O=C(CCc1ccc2c(c1)OCO2)NCc1ccc(-c2ccccc2F)cc1	87.7	94.9	8.8	< 0	< 0	-4.07	-11.2	4.23	< 0	< 0	< 0	43.9
CCOC(=O)N1CCN(c2ccc(Cl)cc2)CC1	90.5	83.4	-3.4	17.5	< 0	6.16	24.1	< 0	< 0	< 0	8.21	29.3
CC(C)c1ccc(COc2cccc(-c3cc(S(C)=O)c(C#N)c(=O)[nH]3)c2)cc1 (centres undefined)	91	106	3.83	< 0	28.5	18	56.2	51.9	82.8	< 0	< 0	32.5
COc1ccc(C2CNC(=O)C2)cc1OC1CCCC1 (centres undefined)	95.4	125	-2.26	< 0	12	28.3	40.1	< 0	< 0	8.32	7.49	29.1
COc1cc(NS(=O)(=O)c2ccc(C)cc2)c2ncccc2c1	118	94.1	-7.96	< 0	0.605	45.4	75.7	1.27	62.2	3.47	1.7	48.9
Clc1ccc(COC(Cn2ccnc2)c2ccc(Cl)cc2Cl)c(Cl)c1 (centres undefined)	89.6	135	4.88	10.1	< 0	48.6	73.4	< 0	20.2	< 0	22.3	33.2
C=C(C)[C@@H]1CC[C@]2(C(=O)O)CC[C@]3(C)[C@H](CC[C@@H]4[C@@]5(C)CC[C@H](O)C(C)(C)[C@@H]5CC[C@]43C)[C@@H]12	98.8	111	27.7	26.9	19.3	36.2	67.2	12.2	8.94	3.4	< 0	57
